PubChem BioAssay (NCI)
The panel holds about 83,000 compounds, 20% with a hit somewhere; the sample as a whole holds those more often.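 Growth was measured after 48 h exposure to one concentration of compound in 96-well plates. Values under 10 count as active.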 Activity calls are given as the source filed them.

Assays:
Experiment in all cases: NCI-60 one-dose screen, 48 h (100 = growth as untreated, 0 = no growth, -100 = all killed)
Conditions in all cases: 10 µM unless noted
[1] = system: SR leukemia
[2] = system: RPMI-8226 leukemia
[3] = system: OVCAR-8 ovarian
[4] = system: OVCAR-5 ovarian
[5] = system: OVCAR-4 ovarian
[6] = system: SK-OV-3 ovarian
[7] = system: IGROV1 ovarian
[8] = system: OVCAR-3 ovarian
[9] = system: HS 578T breast
[10] = system: NCI/ADR-RES ovarian
[11] = system: T-47D breast
[12] = system: BT-549 breast
[13] = system: MDA-MB-435 melanoma
[14] = system: SW-620 colon
[15] = system: MCF7 breast
[16] = system: HCT-116 colon
[17] = system: HCC-2998 colon
[18] = system: KM12 colon

Measured: growth

Nc1ncc([N+](=O)[O-])cn1
inactive: [1] 104% | [2] 98.6% | [3] 95.8% | [4] 102% | [5] 106% | [6] 106% | [7] 109% | [8] 104% | [9] 101% | [10] 105% | [11] 103% | [12] 111% | [13] 113% | [14] 104% | [15] 98.1% | [16] 106% | [17] 107% | [18] 101%

CCOS(=O)(=O)c1ccc([N+](=O)[O-])cc1
inactive: [1] 88.2% | [2] 106% | [3] 104% | [4] 103% | [5] 101% | [6] 111% | [7] 105% | [8] 106% | [9] 108% | [10] 105% | [11] 101% | [12] 111% | [13] 107% | [14] 119% | [15] 103% | [16] 106% | [17] 104% | [18] 108%

O=C(O)C1CSC(c2ccccc2)N1 (stereo not drawn)
inactive: [1] 115% | [2] 107% | [3] 106% | [4] 98.2% | [5] 111% | [6] 99.5% | [7] 105% | [8] 104% | [9] 88.4% | [10] 99.2% | [11] 101% | [12] 104% | [13] 108% | [14] 95.2% | [15] 91.5% | [16] 101% | [17] 103% | [18] 101%

CCOC(=O)c1ccc(C(C)(C)C)cc1
inactive: [1] 95.7% | [2] 104% | [3] 103% | [4] 106% | [5] 109% | [6] 104% | [7] 108% | [8] 107% | [9] 114% | [10] 108% | [11] 105% | [12] 109% | [13] 108% | [14] 107% | [15] 104% | [16] 102% | [17] 100% | [18] 105%

COc1ccc2c(Cl)cc(NC(=O)Nc3c(C)cccc3C)nc2c1
inactive: [1] 63.4% | [2] 73% | [3] 61.3% | [4] 83% | [7] 52.3% | [8] 78.2% | [9] 57.2% | [10] 78.2% | [11] 62.2% | [12] 93.8% | [13] 83% | [14] 85.3% | [15] 75.7% | [16] 63.8% | [17] 95.3% | [18] 88.8%
active: [5] -14.7% | [6] -6.49%

CCCCOC(=O)c1ccccc1O
inactive: [1] 154% | [2] 16.5% | [3] 107% | [4] 101% | [5] 105% | [6] 110% | [7] 118% | [8] 124% | [9] 103% | [10] 110% | [11] 107% | [12] 109% | [13] 97.5% | [14] 101% | [15] 98% | [16] 109% | [17] 122% | [18] 106%

c1ccc2c(NCCCN3CCN(CCCNc4c5ccccc5nc5ccccc45)CC3)c3ccccc3nc2c1
inactive: [10] 35.7% [100 µM]
active: [1] -3.4% [100 µM] | [2] -9.92% [100 µM] | [3] -37.8% [100 µM] | [4] -31.3% [100 µM] | [5] -48.8% [100 µM] | [6] -28.4% [100 µM] | [7] -31.6% [100 µM] | [8] -34.4% [100 µM] | [9] -19.1% [100 µM] | [11] -7.72% [100 µM] | [12] -61.4% [100 µM] | [13] -88.4% [100 µM] | [14] -22.7% [100 µM] | [15] -56.5% [100 µM] | [16] -49.6% [100 µM] | [17] -76.6% [100 µM] | [18] -14.9% [100 µM]

CC(=O)OC/C(C)=C\CC(C)COC(C)=O (stereo not drawn)
inactive: [1] 83% | [2] 94.2% | [3] 99.8% | [4] 111% | [5] 105% | [6] 101% | [7] 106% | [8] 112% | [9] 100% | [10] 104% | [11] 104% | [12] 102% | [14] 97.6% | [15] 90.2% | [16] 95.1% | [17] 103% | [18] 104%

CC(=O)OC(C)c1cccc(C#N)c1 (stereo not drawn)
inactive: [1] 104% | [2] 102% | [3] 103% | [4] 104% | [5] 109% | [6] 93.8% | [7] 115% | [8] 111% | [9] 106% | [10] 106% | [11] 99.1% | [12] 109% | [13] 113% | [15] 101% | [16] 100% | [17] 107% | [18] 104%

COc1cc(OC)c(NC(=O)C(Sc2nc(C)cc(C)c2C#N)c2ccccc2)cc1Cl (stereo not drawn)
inactive: [1] 98.4% | [2] 119% | [3] 88.6% | [4] 106% | [5] 105% | [6] 85.3% | [7] 93.4% | [8] 113% | [9] 86.7% | [10] 96.9% | [11] 95.9% | [12] 81.7% | [13] 105% | [14] 107% | [16] 86.7% | [17] 111% | [18] 96.4%

CCCCNc1ccc(-c2ccc(NCCCC)cc2)cc1
inactive: [1] 44.1% | [2] 61.8% | [3] 82.1% | [4] 90.3% | [5] 63.5% | [6] 94.5% | [7] 78% | [8] 67.8% | [9] 84.2% | [10] 79.3% | [11] 45.9% | [12] 31.1% | [14] 78.6% | [15] 34.3% | [16] 55.3% | [17] 94.7% | [18] 56.9%

Cc1ccc2[nH]c3ccccc3c2c1
inactive: [1] 79.6% | [2] 106% | [3] 98.4% | [4] 105% | [5] 100% | [6] 113% | [7] 107% | [8] 104% | [9] 106% | [10] 109% | [11] 93% | [12] 102% | [13] 101% | [15] 104% | [16] 98.3% | [17] 100% | [18] 101%

CCCCCCCCCc1ccc(OC(C)=O)cc1
inactive: [1] 102% | [2] 91.8% | [3] 101% | [4] 105% | [5] 107% | [6] 119% | [7] 111% | [8] 108% | [9] 96.3% | [10] 119% | [11] 108% | [12] 112% | [15] 102% | [16] 110% | [17] 113% | [18] 106%

Nc1cc(N)ncn1
inactive: [1] 93.9% | [2] 105% | [3] 116% | [4] 96.5% | [5] 99% | [6] 125% | [7] 101% | [8] 112% | [9] 96.2% | [10] 97.6% | [11] 112% | [12] 101% | [13] 102% | [15] 99.7% | [16] 99.1% | [17] 99.6% | [18] 101%

Clc1cccc(Cl)c1CSc1nc2ccccc2n2cccc12
inactive: [1] 71.9% | [2] 96.1% | [3] 104% | [4] 106% | [5] 70.4% | [6] 88.6% | [7] 76.4% | [8] 92.5% | [9] 113% | [10] 101% | [11] 25.1% | [12] 98.7% | [14] 97% | [15] 17% | [16] 86.9% | [17] 109% | [18] 84.4%

C1Cc2onc(-c3noc4c3CCC4)c2C1
inactive: [1] 99.1% | [2] 113% | [3] 110% | [4] 103% | [5] 105% | [6] 106% | [7] 114% | [8] 115% | [9] 114% | [10] 115% | [11] 108% | [12] 114% | [13] 113% | [14] 123% | [16] 108% | [17] 115% | [18] 106%
